# Measured values reported in PubChem BioAssay (EPA / NIEHS).
# Records with an inconclusive call do not appear. Activity calls are given as the source filed them. How the source made its calls: active means hit-call score of the fitted dose curve at least 0.9, where 1 is the maximum; inconclusive means response in the unintended direction; inactive means score below 0.9.
# Target: Retinoic acid receptor alpha (Homo sapiens) (UniProt P10276)
# Experiment: ATG_RARa_TRANS: Attagene TRANS-FACTORIAL HepG2 Assay for human Retinoic Acid Receptor alpha (RARa) (AID 2283005);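 on AC50: potency for increased reporter signal meaning RARa activation over DMSO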
# Experimental: ATG_TRANS is a cell-based, multiplexed-readout assay that uses HepG2, a human liver cell line, with measurements taken at 24 hours after chemical dosing in a 24-well plate.ATG_RARa_TRANS is one of 30 assay component(s) measured or calculated from the ATG_TRANS assay. It is designed to make measurements of mRNA induction, a form of inducible reporter, as detected with fluorescence intensity signals by Reverse transcription polymerase chain reaction (RT-PCR) and Capillary electrophoresis technology.Data from the assay component ATG_RARa_TRANS was analyzed into 1 assay endpoint. This assay endpoint, ATG_RARa_TRANS, was analyzed in the positive analysis fitting direction relative to DMSO as the negative control and baseline of activity. Using a type of inducible reporter, measures of mRNA for gain-of-signal activity can be used to understand the reporter gene at the transcription factor-level as they relate to the gene RARA. Furthermore, this assay endpoint can be referred to as a primary readout, because this assay has produced multiple assay endpoints where this one serves a reporter gene function. To generalize the intended target to other relatable targets, this assay endpoint is annotated to the nuclear receptor intended target family, where the subfamily is non-steroidal.
# Human liver HepG2 cells are transiently transfected with multiple reporter transcription units (MRTUs) in 6-well plates using FuGene 6 reagent (Roche; 3 ml FuGene/1 mg DNA). The MRTU constructs are regulated by a cis-regulating element (promoter). […] A major difference between the CIS and TRANS system is that in CIS activities of endogenous TFs are measured, whereas the TRANS assay evaluates changes in activities of exogenous, chimeric NR-Gal4 proteins. […] At the end of 24 hour incubation, total RNA was isolated using TriZol reagent (Invitrogen). The isolated RNA is then reverse-transcribed using oligo(dT) primer and Mo-MLV reverse transcriptase (Invitrogen) with DNAse I (Ambion) treatment for 30 min. The one-tenth of the produced cDNA was amplified by PCR using Taq DNA polymerase (Invitrogen) and two reporter sequence-specific primers. The PCR products were fluorescently labeled by primer extension with 6-arboxyfluorescein (6-FAM) 5'-labeled reporter sequence-specific primer (2 min at 95 C, 20 s at 68 C and 10 min at 72 C) and these products were digested with 5U of HpaI (New England Biolabs) for 2h at 37 C. The fragments were purified using Qiaquick PCR columns (Qiagen), analyzed on an ABI 3130xL genetic analyzer (Applied Biosystems) with peak positions identified by using a set of X-rhodamine (ROX)-labeled MapMarker1000 molecular weight standards (BioVentures). The raw capillary electrophoresis data was processed using Attagraph software (Attagene).
# Sequence of Retinoic acid receptor alpha (Homo sapiens) (P10276 whole entry, looked up): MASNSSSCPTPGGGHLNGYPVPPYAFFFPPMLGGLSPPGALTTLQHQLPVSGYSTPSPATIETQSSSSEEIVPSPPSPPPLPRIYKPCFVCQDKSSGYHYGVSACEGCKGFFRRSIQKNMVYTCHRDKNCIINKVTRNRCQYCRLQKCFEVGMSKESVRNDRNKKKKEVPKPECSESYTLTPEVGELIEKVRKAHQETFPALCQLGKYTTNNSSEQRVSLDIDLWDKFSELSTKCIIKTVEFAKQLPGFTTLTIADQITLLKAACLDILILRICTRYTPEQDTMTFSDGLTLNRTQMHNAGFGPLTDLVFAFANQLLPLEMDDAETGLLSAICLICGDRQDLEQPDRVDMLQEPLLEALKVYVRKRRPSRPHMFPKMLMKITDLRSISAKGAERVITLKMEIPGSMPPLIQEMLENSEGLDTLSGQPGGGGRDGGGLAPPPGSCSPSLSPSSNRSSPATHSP
SMILES,outcome,AC50
CC(C)CCCCCCOC(=O)c1ccc(C(=O)OCCCCCCC(C)C)c(C(=O)OCCCCCCC(C)C)c1,inactive,–
Cn1cnc([N+](=O)[O-])c1Sc1ncnc2nc[nH]c12,inactive,–
Cc1ccc(S(=O)(=O)O)cc1C,inactive,–
CC[C@H]1OC(=O)[C@H](C)[C@@H](O[C@H]2C[C@@](C)(OC)[C@@H](O)[C@H](C)O2)[C@H](C)[C@@H](O[C@@H]2O[C@H](C)C[C@H](N(C)C)[C@H]2O)[C@](C)(O)C[C@@H](C)C(=O)[C@H](C)[C@@H](O)[C@]1(C)O,inactive,–
O=C1CCCCCN1,inactive,–
O=C(OC[C@H]1O[C@@H](OC(=O)c2cc(O)c(O)c(OC(=O)c3cc(O)c(O)c(O)c3)c2)[C@H](OC(=O)c2cc(O)c(O)c(OC(=O)c3cc(O)c(O)c(O)c3)c2)[C@@H](OC(=O)c2cc(O)c(O)c(OC(=O)c3cc(O)c(O)c(O)c3)c2)[C@@H]1OC(=O)c1cc(O)c(O)c(OC(=O)c2cc(O)c(O)c(O)c2)c1)c1cc(O)c(O)c(OC(=O)c2cc(O)c(O)c(O)c2)c1,inactive,–
Cc1c(-c2cccnc2)c2ccccc2n1CCCCC(=O)O,inactive,–
C1N2CN3CN1CN(C2)C3,inactive,–
CC(C)c1cccc(C(C)C)c1N1C(=O)c2ccc(O)cc2C1=O,inactive,–
Nc1cccc(N)c1,inactive,–
COCCOCCOCCOC,inactive,–
CCOC(=O)CC(CC(=O)OCC)(OC(C)=O)C(=O)OCC,inactive,–
CC(C)CCCCCCCOC(=O)CCCCC(=O)OCCCCCCCC(C)C,–,28.8 µM (active)
COC(=O)c1ccccc1O,inactive,–
CCCCC(CC)COC(=O)c1ccc(C(=O)OCC(CC)CCCC)cc1 (stereo not given),inactive,–
CCOC(=O)c1ccc(C2CCC(NC[C@H](O)COc3ccc(O)c(NS(C)(=O)=O)c3)CC2)cc1 (stereo not given in full),inactive,–
Cc1ccc(C)c(O)c1,inactive,–
Cc1[nH]cnc1C[C@H]1CCc2c(C)c3ccccc3n2C1=O,inactive,–
C=CCCCCCCCCC(=O)O,inactive,–
CCNc1ccccc1,inactive,–
CCN(C(=O)c1cc(C)cc(OC[C@H](C)Nc2ccncc2)c1)C(C)C,inactive,–
CC(C)CCO,inactive,–
C1=CCCC=CCCC=CCC1,inactive,–
NC(=O)NO,inactive,–
CNCc1ccc(NC(=O)c2c[nH]c3c2C(=O)CCC3)cc1,inactive,–
